Screening results: PubChem BioAssay, several laboratories
ERa SRC1 inh: ER-alpha (human) coactivator binding inhibition; TR-FRET ER-alpha LBD / SRC-1 peptide, estradiol-bound; P03372; inhibition, % at 25.6 µM; 86,000 tested, 1.7% active; in the data active = inhibition above about 50%
ERa coact pot: enhances coactivator binding to human estrogen receptor alpha; P03372; TR-FRET ERalpha-LBD/SRC-Cy5 coactivator binding, 2 h; 100 = basal binding, no effect; coactivator binding (% of control), % at 25.6 µM; 86,000 tested, 1.3% active; in the data active = activity above about 200%;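 note: binding measured in presence of low estradiol as agonist stimulus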
MRP reversal: MRP-mediated drug resistance reversal; H69AR cells + 2 uM doxorubicin, CellTiter-Glo, 72 h; differential viability (reversal), % at 10 µM; 85,000 tested, 0.04% active;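 active = viability drop by adding the cancer drug above about 55%, with treated viability meeting a 40% cutoff, limit read from the data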;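 note: larger differential means the compound sensitizes cells more to doxorubicin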
ERb SRC1 inh: ER-beta (human) coactivator binding inhibition; TR-FRET ER-beta LBD / SRC1-Cy5 peptide binding; receptor agonist-loaded with 1 µM estradiol; 86,000 tested, 1.3% active; inhibition, % at 25.6 µM; AID 633;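 active = compounds whose percent inhibition of the receptor-coactivator binding signal exceeds about 50% in the single-dose screen, limit read from the data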
MRP-1 activ: activates MRP-1. viability increase, % at 10 µM. H69AR cells + doxorubicin, viability rescue, CellTiter-Glo. 140,000 tested, 0.61% active;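 active = viability gain under doxorubicin at or above a set limit, the compound median plus 3 SD, cut at about 4.7% in these data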;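 note: MRP-1 overexpressing cells given doxorubicin 25 µM after compound pretreatment; 18-22 h compound pretreatment then 72 h with doxorubicin before readout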
Smad3 FoxH1 inh: Smad3 (human) transcription factor binding inhibition. P84022. TR-FRET Smad3/Dy647-FoxH1 peptide binding, europium anti-His. inhibition, % at 25 µM. 88,000 tested, 0.29% active. AID 630;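 active = compounds that reduce the energy-transfer binding signal between the protein and its labelled peptide by more than half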
Target sequence (P84022 whole entry, looked up): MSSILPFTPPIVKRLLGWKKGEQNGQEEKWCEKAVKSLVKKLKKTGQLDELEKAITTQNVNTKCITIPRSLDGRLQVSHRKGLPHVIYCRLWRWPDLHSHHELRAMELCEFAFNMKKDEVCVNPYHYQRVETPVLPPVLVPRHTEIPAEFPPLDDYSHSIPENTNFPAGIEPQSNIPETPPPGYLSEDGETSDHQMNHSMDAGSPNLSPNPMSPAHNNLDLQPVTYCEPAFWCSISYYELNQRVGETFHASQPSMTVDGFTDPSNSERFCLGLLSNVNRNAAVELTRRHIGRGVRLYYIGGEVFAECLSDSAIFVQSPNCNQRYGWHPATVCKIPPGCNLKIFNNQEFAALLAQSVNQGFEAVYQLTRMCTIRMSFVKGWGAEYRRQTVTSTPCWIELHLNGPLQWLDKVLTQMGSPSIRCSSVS
Numbers stand for hits; [ ] = dose if it differs, or a comment. In the library only some 2.9% were active in any assay of this set; here they are far more common.

CCC(C)NC(=O)CSc1nc2ccsc2c(=O)n1-c1ccc(OC)cc1 (centres undefined) was read as ERa SRC1 inh inactive, ERa coact pot inactive, MRP reversal inactive, ERb SRC1 inh inactive, MRP-1 activ inactive and Smad3 FoxH1 inh inactive.
Cn1c(=O)[nH]c(=O)c2c1nc(N1CCCCCC1)n2CCCSc1nc2ccccc2o1 was read as ERa SRC1 inh inactive, ERa coact pot inactive, MRP reversal inactive, ERb SRC1 inh inactive, MRP-1 activ inactive and Smad3 FoxH1 inh inactive.
Screening O=C1c2ccccc2C(O)(O)[C@@]1(O)[C@]1(O)C(=O)c2ccccc2C1(O)O returned Smad3 FoxH1 inh inactive.
N#Cc1c(-c2cccs2)nc(SCC(=O)c2cccs2)[nH]c1=O was read as MRP-1 activ 5.6.
Nc1c(C(=O)NCC2CCCO2)c2nc3ccccc3nc2n1/N=C/c1ccncc1 (centres undefined) was read as ERa SRC1 inh inactive, ERa coact pot 314[fluorescence artefact?], MRP reversal inactive, ERb SRC1 inh inactive and Smad3 FoxH1 inh inactive.
Screening O=C(CON1C(=O)c2ccccc2C1=O)c1ccccc1 returned Smad3 FoxH1 inh inactive.
N/C(=N/O)c1cn([C@H]2O[C@@H](CO)[C@H](O)[C@H]2O)c2ncnc(NO)c12 was read as Smad3 FoxH1 inh inactive.
Screening CCOc1cc(-n2cnnn2)c(OCC)cc1NC(=O)c1cnccn1 returned ERa SRC1 inh 55, ERa coact pot inactive, MRP reversal inactive, ERb SRC1 inh inactive and Smad3 FoxH1 inh inactive.
For COc1ccc2nc(SCc3cccnc3)c(C#N)cc2c1 the results were ERa SRC1 inh inactive, ERa coact pot 202[fluorescence artefact?], MRP reversal inactive, ERb SRC1 inh inactive, MRP-1 activ inactive and Smad3 FoxH1 inh inactive.
CCc1ccc(NC(=O)c2noc3c2CCC3)cc1 was read as ERa SRC1 inh 81, ERa coact pot inactive, MRP reversal inactive, ERb SRC1 inh 77, MRP-1 activ inactive and Smad3 FoxH1 inh inactive.
`CCOC(=O)c1sc(NC(=O)c2c(C)nn(Cc3ccccc3)c2C)cc1C` gave ERa SRC1 inh inactive, ERa coact pot 202, MRP reversal inactive, ERb SRC1 inh inactive, MRP-1 activ inactive and Smad3 FoxH1 inh inactive.
For C[C@@]12CC[C@H]3c4ccc(O)cc4CC[C@@H]3[C@H]1CC[C@H]2OC(=O)CCc1ccccc1 the results were Smad3 FoxH1 inh inactive.
For COc1ccc(N2CC(C(=O)O)CC2=O)cc1 (centres undefined) the results were ERa SRC1 inh inactive, ERa coact pot inactive, MRP reversal inactive, ERb SRC1 inh 71, MRP-1 activ inactive and Smad3 FoxH1 inh inactive.
For O=C(CC1SC(=O)N(Cc2ccc(Cl)cc2)C1=O)Nc1nccs1 (centres undefined) the results were MRP-1 activ 12.
Screening Cc1cccc(NC(=O)CSc2nc3ccccc3c3nc(CCc4c(C)n[nH]c4C)nn23)c1 returned ERa SRC1 inh 67[fluorescence artefact?], ERa coact pot inactive, MRP reversal inactive, ERb SRC1 inh inactive, MRP-1 activ inactive and Smad3 FoxH1 inh inactive.
For Cc1ccc2cccc(S(=O)(=O)Nc3ccc4c(c3)OCO4)c2n1 the results were ERa SRC1 inh 83[fluorescence artefact?], ERa coact pot inactive, MRP reversal inactive, ERb SRC1 inh 75[fluorescence artefact?], MRP-1 activ inactive and Smad3 FoxH1 inh inactive.
For Cc1c(NS(=O)(=O)c2ccc3c(c2)OCCO3)cccc1-c1nc2cccnc2s1 the results were ERa SRC1 inh inactive, ERa coact pot 244[fluorescence artefact?], MRP reversal inactive, ERb SRC1 inh inactive, MRP-1 activ inactive and Smad3 FoxH1 inh inactive.
`Cc1ccc(N2CC(C(=O)Nc3ccccn3)CC2=O)cc1` (centres undefined) gave ERa SRC1 inh inactive, ERa coact pot inactive, MRP reversal inactive, ERb SRC1 inh 63[fluorescence artefact?], MRP-1 activ inactive and Smad3 FoxH1 inh inactive.
`CCc1ccc(C2C(C#N)=C(N)SC(N)=C2C#N)s1` gave ERa SRC1 inh inactive, ERa coact pot inactive, MRP reversal inactive, ERb SRC1 inh inactive, MRP-1 activ inactive and Smad3 FoxH1 inh inactive.
Screening O=C(Nc1ccc(Cl)cc1C(=O)N1CCOCC1)c1ccco1 returned ERa SRC1 inh inactive, ERa coact pot inactive, MRP reversal inactive, ERb SRC1 inh inactive, MRP-1 activ inactive and Smad3 FoxH1 inh inactive.
COc1cc(OC)cc(-c2nc(-c3cc4cc(C)ccc4nc3OC)no2)c1 was read as ERa SRC1 inh inactive, ERa coact pot inactive, MRP reversal inactive, ERb SRC1 inh inactive, MRP-1 activ inactive and Smad3 FoxH1 inh inactive.
`Cc1cc(-c2ccco2)c(C#N)c2nc3ccccc3n12` gave ERa SRC1 inh 81[fluorescence artefact?], ERa coact pot inactive, MRP reversal inactive, ERb SRC1 inh inactive, MRP-1 activ inactive and Smad3 FoxH1 inh inactive.
For O=C(CSCc1ccc(Cl)cc1)N/N=C/c1ccccc1 the results were MRP-1 activ 4.8.
`CC12CCCCC1(O)[N+](=O)C1=C(CCCC1)N2[O-]` (centres undefined) gave ERa SRC1 inh inactive, ERa coact pot inactive, MRP reversal inactive, ERb SRC1 inh 66, MRP-1 activ inactive and Smad3 FoxH1 inh inactive.
Screening C#CC[N+]1(CC#Cc2ccc(C#CC[N+]3(CC#C)CCOCC3)cc2)CCOCC1 returned ERa SRC1 inh inactive, ERa coact pot inactive, MRP reversal inactive, ERb SRC1 inh 60[fluorescence artefact?], MRP-1 activ inactive and Smad3 FoxH1 inh inactive.
`CC(C)Oc1ccc(-c2nn(-c3ccccc3)cc2/C=c2\sc3ncnn3c2=O)cc1` gave ERa SRC1 inh inactive, ERa coact pot inactive, MRP reversal inactive, ERb SRC1 inh inactive, MRP-1 activ 5.8 and Smad3 FoxH1 inh inactive.
Screening CC1=C(C)[N+](=O)C2(O)CCCCC2(C)N1[O-] (centres undefined) returned ERa SRC1 inh inactive, ERa coact pot inactive, MRP reversal inactive, ERb SRC1 inh inactive, MRP-1 activ inactive and Smad3 FoxH1 inh inactive.
`Nc1ccc(C(=O)OCC(=O)N2CCc3ccccc3C2)cc1[N+](=O)[O-]` gave MRP-1 activ inactive.
`CCCOC(=O)c1ccc(NC(=O)c2cn(CC)c3nc(C)ccc3c2=O)cc1` gave ERa SRC1 inh inactive, ERa coact pot 275[fluorescence artefact?], MRP reversal inactive, ERb SRC1 inh inactive, MRP-1 activ inactive and Smad3 FoxH1 inh 61[fluorescence artefact?].
Screening COc1ccccc1C(=O)Nc1ccc2oc(-c3ccc(F)cc3)nc2c1 returned ERa SRC1 inh inactive, ERa coact pot 252, MRP reversal inactive, ERb SRC1 inh inactive, MRP-1 activ inactive and Smad3 FoxH1 inh inactive.
For O=S(=O)(O)c1ccc(NN(c2c(O)ccc3ccccc23)S(=O)(=O)O)cc1 the results were Smad3 FoxH1 inh 99.
For CO[C@@H]1/C=C\O[C@]2(C)Oc3c(C)c(O)c4c(O)c(c(CN(C)C)c(O)c4c3C2=O)NC(=O)C(C)=C/C=C\[C@@H](C)[C@@H](O)[C@H](C)[C@@H](O)[C@H](C)[C@H](OC(C)=O)[C@@H]1C the results were Smad3 FoxH1 inh inactive.
Screening O=C(NOC(=O)c1ccccc1Cl)c1cccs1 returned ERa SRC1 inh inactive, ERa coact pot inactive, MRP reversal inactive, ERb SRC1 inh inactive, MRP-1 activ inactive and Smad3 FoxH1 inh inactive.
For CN(CC(=O)O)Cc1c[nH]c2ccccc12 the results were Smad3 FoxH1 inh inactive.
For O=C(Nc1cccc2ccccc12)c1cn(-c2ccccc2)nc1-c1cccs1 the results were ERa SRC1 inh inactive, ERa coact pot 203[fluorescence artefact?], MRP reversal inactive, ERb SRC1 inh inactive, MRP-1 activ inactive and Smad3 FoxH1 inh inactive.
